Measurements as given in PubChem BioAssay.
Activity calls are given as the source filed them. Unless noted, the rule behind the calls is not given here.

Columns and labels:
[1] = compounds binding Alexa647 anti-His antibody – biochemical, small-molecule microarray, 635 nm fluorescence, artefact control for SMM control protein annotation, primary screen (AID 1128); settings: higher = more signal;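 note: score merges feature fluorescence with signal-to-noise for each printed compound spot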
[2] = system: Human papillomavirus type 1a E7 protein (residues 1-88); assay: HPV1a E7 small-molecule binders, primary screen, biochemical, small-molecule microarray, residues 1-88, 635 nm (AID 1129); settings: small-molecule microarray binding, fluorescence 635 nm; higher = more signal
[3] = target: Focal adhesion kinase 1 (Homo sapiens) (UniProt Q05397); assay: PTK2 protein binding on printed compound slides – biochemical, small-molecule microarray, 635/667 nm fluorescence, BSA, DTT, primary screen (AID 1130); settings: 635 nm fluorescence, higher = more signal;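 note: composite of spot emission at 667 nm and signal to noise over triplicate slides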
[4] = system: Fibrinogen (Alexa647-labelled); assay: Alexa647-fibrinogen binding to printed small molecules – biochemical, small-molecule microarray, 635/667 nm fluorescence, artefact control for SMM control-protein annotation, profiling panel (AID 1131); settings: fibrinogen-A647 binding fluorescence, higher = more signal;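 note: z-score merges 667 nm fluorescence with per-spot signal-to-noise over triplicate slides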
[5] = target: Follistatin (Homo sapiens) (UniProt P19883); assay: FST protein binding to printed compounds – biochemical, small-molecule microarray, 635/667 nm fluorescence, primary screen (AID 1132); settings: 635 nm fluorescence, higher = more signal
[6] = target: Fibroblast growth factor 2 (Homo sapiens) (UniProt P09038); assay: basic fibroblast growth factor binding to printed compounds – biochemical, small-molecule microarray, 635/667 nm fluorescence, primary screen (AID 1133); settings: FGF2, fluorescence 635/667, higher = more signal
[7] = JC-1 mitochondrial potential readout, lung cancer cells – cell-based, A549, JC-1 fluorescence, basal, 24 h, 100 nL, profiling panel (AID 1138); settings: higher = more signal;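 note: A549 lung adenocarcinoma cells under basal conditions with no added stimulus; test concentration not given here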
Lefty1 = Lefty1 protein binding to printed compounds – biochemical, small-molecule microarray, 635/667 nm fluorescence, primary screen (AID 1139); settings: fluorescence 635/667, higher = more signal
[8] = system: wheat germ agglutinin (Triticum aestivum), Alexa647-labelled; assay: Alexa647-WGA lectin binding to printed small molecules – biochemical, small-molecule microarray, 635/667 nm fluorescence, artefact control for SMM control-protein annotation, profiling panel (AID 1140); settings: WGA-A647 binding, 635 nm fluorescence, higher = more signal;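 note: score merges 667 nm feature emission with signal to noise over triplicate slides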
[9] = target: Luciferin 4-monooxygenase (Photinus pyralis) (UniProt P08659); assay: inhibition of purified Photinus pyralis luciferase – biochemical, luminescence, purified enzyme, 2006 set, primary screen (AID 1141); settings: purified firefly luciferase, SteadyGlo luminescence, 30 min; higher = more signal, called active from +8 up or from −8 down;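 note: cell-free assay with purified firefly luciferase at 100 ng per well in PBS; test concentration not given here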
[10] = system: Wnt5a (protein binding on small-molecule microarray); assay: small molecules binding Wnt5a protein – biophysical, small-molecule microarray, 635/667 nm fluorescence, primary screen (AID 1142); settings: 635 nm fluorescence, higher = more signal;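 note: fluorescence read at 667 nm with signal to noise per printed feature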
[11] = ATP-based viability of Huh7 replicon cells – cell-based, CellTiter-Glo luminescence, basal, 48 h, cytotoxicity control for HCV replication inhibitor project, primary screen (AID 1143); settings: higher = more signal, called active from +8 up or from −8 down;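 note: Huh7 hepatoma cells carrying a hepatitis C replication reporter with no stimulus; test concentration not given here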
[12] = Pseudomonas biofilm growth suppression – PAO1 strain, BacTiter-Glo luminescence, LB-PBS, primary screen (AID 1144); settings: P. aeruginosa PAO1 biofilm, 12 h, higher = more signal
[13] = basal CRE-LacZ reporter activity in PC12 – cell-based, unstimulated, primary screen (AID 1145); settings: no forskolin, luminescence, 4.5 h, higher = more signal, called active from +8 up or from −8 down
[14] = forskolin-driven CRE-LacZ activity in PC12 – cell-based, CRE-LacZ reporter, forskolin-stimulated, primary screen (AID 1146); settings: luminescence, 4.5 h, higher = more signal, called active from +8 up or from −8 down;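 note: PC12 cells with 6xCRE LacZ reporter stimulated by forskolin 10 µM; beta-galactosidase reporter signal reflecting CREB driven transcription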
[15] = target: Streptavidin (Streptomyces avidinii) (UniProt P22629); assay: compounds binding control protein streptavidin – biophysical, small-molecule microarray, 635/667 nm fluorescence, artefact control for SMM compound annotation, primary screen (AID 1147); settings: higher = more signal;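 note: signal reflects streptavidin binding to arrayed compounds as a control protein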
[16] = probe aInhba binding on compound microarray – biochemical, small-molecule microarray, 635/667 nm fluorescence, primary screen (AID 1148); settings: higher = more signal;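 note: score merges 667nm spot fluorescence with signal-to-noise for antibody binding to printed compounds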
Torsin-1A (Homo sapiens) [17] = target: Torsin-1A (Homo sapiens) (UniProt O14656); assay: TOR1A wild-type binding on microarray – cell lysate, small-molecule microarray, lysate, 635/667 nm, primary screen (AID 1149); settings: COS7 hTOR1A-WT lysate, 635 nm fluorescence, higher = more signal
Torsin-1A (Homo sapiens) [18] = target: Torsin-1A (Homo sapiens) (UniProt O14656); assay: torsin A mutant lysate binding on microarrays – cell lysate, small-molecule microarray, COS7 lysate, 635/667 nm fluorescence, primary screen (AID 1150); settings: COS7 hTOR1A mutant lysate, 635 nm fluorescence, higher = more signal;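 note: score pools 667 nm emission and signal to noise measuring lysate protein binding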
[19] = system: Sonic hedgehog protein (Shh); assay: Sonic hedgehog microarray binding compounds – biochemical, small-molecule microarray, 635/667 nm fluorescence, primary screen (AID 1151); settings: 635 nm fluorescence, higher = more signal;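 note: Shh protein binding to compounds spotted on small-molecule microarray slides; score combines spot fluorescence intensity with signal-to-noise across triplicate slides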

Torsin-1A (Homo sapiens), sequence (O14656 whole entry, looked up): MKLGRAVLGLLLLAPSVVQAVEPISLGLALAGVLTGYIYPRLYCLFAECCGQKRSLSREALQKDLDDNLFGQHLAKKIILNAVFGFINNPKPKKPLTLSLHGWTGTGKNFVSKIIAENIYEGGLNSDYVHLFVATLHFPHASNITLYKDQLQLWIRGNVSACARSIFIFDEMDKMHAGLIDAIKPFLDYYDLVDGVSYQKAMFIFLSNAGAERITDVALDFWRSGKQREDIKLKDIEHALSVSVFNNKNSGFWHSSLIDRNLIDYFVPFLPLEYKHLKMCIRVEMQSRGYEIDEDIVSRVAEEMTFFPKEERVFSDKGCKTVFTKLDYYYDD
Luciferin 4-monooxygenase (Photinus pyralis), sequence (P08659 whole entry, looked up): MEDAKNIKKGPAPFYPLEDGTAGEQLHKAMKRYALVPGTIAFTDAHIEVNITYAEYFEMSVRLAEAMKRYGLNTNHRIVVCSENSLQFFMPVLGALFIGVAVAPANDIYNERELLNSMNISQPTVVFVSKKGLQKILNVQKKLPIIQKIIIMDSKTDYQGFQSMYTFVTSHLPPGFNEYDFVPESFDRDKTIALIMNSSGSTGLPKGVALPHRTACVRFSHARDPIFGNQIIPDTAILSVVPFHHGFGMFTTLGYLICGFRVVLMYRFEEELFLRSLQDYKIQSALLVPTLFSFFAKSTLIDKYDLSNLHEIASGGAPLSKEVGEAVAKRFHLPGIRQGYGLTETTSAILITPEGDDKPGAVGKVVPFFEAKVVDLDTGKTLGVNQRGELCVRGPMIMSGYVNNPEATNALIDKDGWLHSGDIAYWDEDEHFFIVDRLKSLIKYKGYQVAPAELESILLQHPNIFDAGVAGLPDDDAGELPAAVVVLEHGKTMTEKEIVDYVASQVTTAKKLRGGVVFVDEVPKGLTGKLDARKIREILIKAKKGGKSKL
Fibroblast growth factor 2 (Homo sapiens), sequence (P09038 whole entry, looked up): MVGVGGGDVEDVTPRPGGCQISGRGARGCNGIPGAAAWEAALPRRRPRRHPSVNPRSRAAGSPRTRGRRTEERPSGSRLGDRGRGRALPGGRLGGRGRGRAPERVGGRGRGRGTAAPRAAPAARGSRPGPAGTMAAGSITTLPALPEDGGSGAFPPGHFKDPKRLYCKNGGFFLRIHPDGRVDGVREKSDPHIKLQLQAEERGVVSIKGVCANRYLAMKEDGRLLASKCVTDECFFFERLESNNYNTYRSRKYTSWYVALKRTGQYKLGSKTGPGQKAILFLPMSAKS
Streptavidin (Streptomyces avidinii), sequence (P22629 whole entry, looked up): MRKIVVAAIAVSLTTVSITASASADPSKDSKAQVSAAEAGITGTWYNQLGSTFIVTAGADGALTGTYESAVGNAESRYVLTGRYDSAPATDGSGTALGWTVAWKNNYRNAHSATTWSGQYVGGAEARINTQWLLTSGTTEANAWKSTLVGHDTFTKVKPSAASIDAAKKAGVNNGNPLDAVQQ
Focal adhesion kinase 1 (Homo sapiens), sequence (Q05397 whole entry, looked up): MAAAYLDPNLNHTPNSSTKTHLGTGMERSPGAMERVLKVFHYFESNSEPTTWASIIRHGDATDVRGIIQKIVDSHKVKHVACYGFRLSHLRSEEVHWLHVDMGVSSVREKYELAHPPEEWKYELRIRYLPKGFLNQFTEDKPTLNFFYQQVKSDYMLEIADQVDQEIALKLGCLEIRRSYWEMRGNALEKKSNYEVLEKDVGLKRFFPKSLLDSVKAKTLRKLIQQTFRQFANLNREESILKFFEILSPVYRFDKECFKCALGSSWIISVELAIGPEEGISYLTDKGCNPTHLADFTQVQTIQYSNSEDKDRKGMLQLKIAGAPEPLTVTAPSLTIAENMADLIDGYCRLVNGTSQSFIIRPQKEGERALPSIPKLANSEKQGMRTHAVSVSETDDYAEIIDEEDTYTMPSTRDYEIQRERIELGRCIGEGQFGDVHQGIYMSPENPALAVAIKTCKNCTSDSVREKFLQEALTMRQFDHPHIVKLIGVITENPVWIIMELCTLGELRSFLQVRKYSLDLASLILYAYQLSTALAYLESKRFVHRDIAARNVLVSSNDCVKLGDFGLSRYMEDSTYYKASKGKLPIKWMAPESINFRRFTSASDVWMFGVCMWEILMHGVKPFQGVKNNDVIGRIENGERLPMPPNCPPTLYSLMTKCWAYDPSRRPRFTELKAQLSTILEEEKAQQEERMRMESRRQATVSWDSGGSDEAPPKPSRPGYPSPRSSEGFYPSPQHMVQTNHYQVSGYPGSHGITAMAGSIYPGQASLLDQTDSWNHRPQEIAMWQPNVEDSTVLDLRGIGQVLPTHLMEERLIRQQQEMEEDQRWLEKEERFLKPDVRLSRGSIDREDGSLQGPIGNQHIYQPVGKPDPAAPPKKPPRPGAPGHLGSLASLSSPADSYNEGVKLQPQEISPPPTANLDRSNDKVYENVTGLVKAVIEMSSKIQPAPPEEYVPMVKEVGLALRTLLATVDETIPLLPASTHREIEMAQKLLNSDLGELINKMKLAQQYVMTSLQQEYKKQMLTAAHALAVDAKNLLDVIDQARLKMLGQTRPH
Follistatin (Homo sapiens), sequence (P19883 whole entry, looked up): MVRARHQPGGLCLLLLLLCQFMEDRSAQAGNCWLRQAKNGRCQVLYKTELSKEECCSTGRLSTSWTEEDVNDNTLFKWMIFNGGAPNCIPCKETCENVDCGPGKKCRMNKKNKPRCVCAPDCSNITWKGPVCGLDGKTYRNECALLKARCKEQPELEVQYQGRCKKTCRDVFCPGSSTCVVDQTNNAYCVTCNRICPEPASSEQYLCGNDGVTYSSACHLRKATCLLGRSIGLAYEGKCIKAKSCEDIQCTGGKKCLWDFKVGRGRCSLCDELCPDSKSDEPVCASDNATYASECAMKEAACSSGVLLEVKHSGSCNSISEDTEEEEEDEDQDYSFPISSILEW

SMILES: C=CCNC(=O)[C@@H]1[C@H]2C(=O)O[C@H](c3ccccc3)[C@H](c3ccccc3)N2[C@H](c2ccc(O)cc2)[C@@]12C(=O)N(C(=O)OCCOC)c1ccc(C#CCNC(N)=O)cc12
- composite z-score [1]: 0.2
- composite z-score [2]: 1.16
- composite z-score [3]: 1.23
- composite z-score [4]: 0.746
- composite z-score [5]: 1.18
- composite z-score [6]: 1.45
- z-score [7]: -0.564
- composite z-score (Lefty1): 1.03
- composite z-score [8]: 0.834
- z-score [9]: -1.43 (inactive)
- composite z-score [10]: 0.468
- z-score [11]: -2.23 (inactive)
- z-score [12]: -0.298 (inactive)
- z-score [13]: 0.35 (inactive)
- z-score [14]: 0.273 (inactive)
- composite z-score [15]: 0.61
- composite z-score [16]: -0.131
- composite z-score (Torsin-1A (Homo sapiens) [17]): 0.699
- composite z-score (Torsin-1A (Homo sapiens) [18]): 0.594
- composite z-score [19]: 1.45

SMILES: [N-]=[N+]=NCc1ccccc1C[C@]1(C(N)=O)COC(c2ccc(OCCCO)cc2)=N1
- composite z-score [1]: 0.0064
- composite z-score [2]: 0.3
- composite z-score [3]: -0.0367
- composite z-score [4]: 0.389
- composite z-score [5]: 1.24
- composite z-score [6]: 0.261
- z-score [7]: 0.564
- composite z-score (Lefty1): 0.299
- composite z-score [8]: 0.821
- z-score [9]: -2.06 (inactive)
- composite z-score [10]: 0.217
- z-score [11]: -2.4 (inactive)
- z-score [12]: -0.602 (inactive)
- z-score [13]: -0.585 (inactive)
- z-score [14]: -1.68 (inactive)
- composite z-score [15]: 0.468
- composite z-score [16]: 0.189
- composite z-score (Torsin-1A (Homo sapiens) [17]): 0.728
- composite z-score (Torsin-1A (Homo sapiens) [18]): 0.972
- composite z-score [19]: -0.584

SMILES: CCOC(=O)C1=CC[C@@H](c2ccccc2)N(S(=O)(=O)c2ccc(C)cc2)[C@H]1c1ccccc1C
- composite z-score [1]: 0.109
- composite z-score [2]: 0.893
- composite z-score [3]: 0.0769
- composite z-score [4]: 0.394
- composite z-score [5]: 0.74
- composite z-score [6]: 0.545
- z-score [7]: 1.86
- composite z-score (Lefty1): 0.384
- composite z-score [8]: 0.406
- z-score [9]: 2.49 (inactive)
- composite z-score [10]: 0.572
- z-score [11]: -2.81 (inactive)
- z-score [12]: -0.953 (inactive)
- z-score [13]: 0.0707 (inactive)
- z-score [14]: 0.285 (inactive)
- composite z-score [15]: 1.05
- composite z-score [16]: -0.15
- composite z-score (Torsin-1A (Homo sapiens) [17]): 0.339
- composite z-score (Torsin-1A (Homo sapiens) [18]): 0.581
- composite z-score [19]: -0.19

SMILES: O=C1c2ccccc2[C@](Cc2ccccc2I)(C(=O)NCCN2CCOCC2)[C@H](c2ccc(CO)cc2)N1C1CCCCC1
- composite z-score [1]: 1.77
- composite z-score [2]: 1.19
- composite z-score [3]: 0.991
- composite z-score [4]: 0.927
- composite z-score [5]: 1.34
- composite z-score [6]: 0.804
- z-score [7]: 1.34
- composite z-score (Lefty1): 1.36
- composite z-score [8]: 1.16
- z-score [9]: -0.147 (inactive)
- composite z-score [10]: 0.379
- z-score [11]: -3.69 (inactive)
- z-score [12]: 0.155 (inactive)
- z-score [13]: -0.168 (inactive)
- z-score [14]: -0.0922 (inactive)
- composite z-score [15]: 0.934
- composite z-score [16]: 0.216
- composite z-score (Torsin-1A (Homo sapiens) [17]): 0.873
- composite z-score (Torsin-1A (Homo sapiens) [18]): 0.469
- composite z-score [19]: 1.52

SMILES: C=C(CCCC)/C(=C/C[C@H](OC(=O)c1ccncc1)c1ccccc1OCCO)c1cnc2ccccc2c1
- composite z-score [1]: 0.997
- composite z-score [2]: 1.08
- composite z-score [3]: 0.166
- composite z-score [4]: 0.47
- composite z-score [5]: 1.27
- composite z-score [6]: 0.912
- z-score [7]: 0.957
- composite z-score (Lefty1): 1.14
- composite z-score [8]: 1.14
- z-score [9]: -0.372 (inactive)
- composite z-score [10]: 0.265
- z-score [11]: -0.401 (inactive)
- z-score [12]: 0.0698 (inactive)
- z-score [13]: -0.583 (inactive)
- z-score [14]: 0.494 (inactive)
- composite z-score [15]: 1.74
- composite z-score [16]: -0.0471
- composite z-score (Torsin-1A (Homo sapiens) [17]): 0.609
- composite z-score (Torsin-1A (Homo sapiens) [18]): 0.712
- composite z-score [19]: 1.45
